Measured values taken from PubChem BioAssay (NCATS).
Results filed as inconclusive are left out. The source made the active and inactive calls. Calls follow the shape of the dose curve; as a rule, active = well fitted inhibition curve with a large enough effect; inconclusive = small, poorly fitted or top-dose-only effect; inactive = flat fitted curve, though single readings scatter.

Tests used:
[1] = biological target: Glutathione peroxidase 1 (Homo sapiens) (UniProt P07203); assay: Primary qHTS Assay for Inhibitors of Recombinant Selenoprotein Glutathione Peroxidase 1 (GPX1) (AID 1845191); also: nearly all actives have a fitted effect of over 65% in size
Glutathione peroxidase 1 (Homo sapiens), sequence (P07203 whole entry, looked up): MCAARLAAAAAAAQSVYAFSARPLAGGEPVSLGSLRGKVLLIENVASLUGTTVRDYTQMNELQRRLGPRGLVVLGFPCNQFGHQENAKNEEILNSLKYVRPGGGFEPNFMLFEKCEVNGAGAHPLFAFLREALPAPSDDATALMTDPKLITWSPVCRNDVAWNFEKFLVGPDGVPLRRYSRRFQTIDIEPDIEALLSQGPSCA
Summary of the method: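 Recombinant GPX1 (10 nM final) was preincubated with compound for 30 min at room temperature, then reacted with 1 mM GSH, 0.5 mM CHP, 0.5 mM NADPH and 100 nM glutathione reductase; NADPH fluorescence (340/450 nm) was read at 0 and 15 min.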

[2] = biological target: Phospholipid hydroperoxide glutathione peroxidase GPX4 (Homo sapiens) (UniProt P36969); assay: Primary qHTS Assay for Inhibitors of Recombinant Selenoprotein Glutathione Peroxidase 4 (GPX4) (AID 1845192); also: nearly all actives have a fitted effect of over 65% in size; as to activity change, negative = inhibition: series mostly up to about 50 µM; % is scaled to controls: 0 for no effect and ±100 for the full control effect
Phospholipid hydroperoxide glutathione peroxidase GPX4 (Homo sapiens), sequence (P36969 whole entry, looked up): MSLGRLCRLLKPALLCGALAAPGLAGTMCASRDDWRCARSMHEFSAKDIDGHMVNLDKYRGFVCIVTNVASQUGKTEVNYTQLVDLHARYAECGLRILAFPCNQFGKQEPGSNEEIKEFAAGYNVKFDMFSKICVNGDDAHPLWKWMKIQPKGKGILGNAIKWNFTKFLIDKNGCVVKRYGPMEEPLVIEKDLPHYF
Summary of the method: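 GR-coupled readout: 100 nM GR, 1 mM GSH, 0.5 mM NADPH; NADPH fluorescence (ex 340/em 450 nm) read at t=0 and after 15 min RT. GPX4 200 nM, preincubated 30 min with compound; substrate 0.5 mM CHP.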

[3] = biological target: Luciferin 4-monooxygenase (Photinus pyralis) (UniProt P08659); assay: Primary firefly luciferase (FLuc) qHTS assay for identification of artifact compounds. (AID 1845220); also: nearly all actives have a fitted effect of over 60% in size;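 as to activity change, negative = inhibition: series mostly up to about 54 µM; plate controls were DMSO vehicle for no effect and no enzyme for full effect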
Summary of the method: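 Reaction readout was CCD-imaged luminescence, taken 5 min after adding 10 nM purified firefly enzyme to compound-treated wells holding 10 uM luciferin and ATP in pH 7.6 buffer.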

COc1ccc([C@H]2OC[C@H]3[C@@H]2CO[C@@H]3c2ccc(O[C@@H]3O[C@H](CO)C(O)[C@H](O)[C@H]3O)c(OC)c2)cc1OC (stereo partly specified)
inactive: Potency [1] | Potency [2] | Potency [3]

CC12CC(O)C(O)C=C1c1cc(O)cc(O)c1C(=O)O2 (stereo unspecified)
inactive: Potency [1] | Potency [2] | Potency [3]

CCC1=C(C)C(=O)C(C)CC12C(=O)CCC2C(=O)O (stereo unspecified)
inactive: Potency [1] | Potency [2] | Potency [3]

COc1cnc(-c2ccc(Cn3c(CC(C)(C)C(=O)O)c(SC(C)(C)C)c4cc(OC[C@@H]5Cc6ccccc6N5C(C)=O)ccc43)cc2)nc1
inactive: Potency [1] | Potency [2] | Potency [3]

O=C(O)/C=C/c1ccc2occc2c1O[C@@H]1O[C@H](CO)[C@@H](O)[C@H](O)[C@H]1O
inactive: Potency [1] | Potency [2] | Potency [3]

COc1cc(O[C@@H]2O[C@H](CO[C@H]3OC[C@](O)(CO)[C@H]3O)[C@@H](O)[C@H](O)[C@H]2O)cc(OC)c1O
inactive: Potency [1] | Potency [2] | Potency [3]

C=C1CCC2(C(=O)OC3OC(CO)C(O)C(O)C3O)CCC3(C)C(=CCC4C5(C)CCC(OC6OC(CO)C(OC7OC(C)C(O)C(O)C7O)C(OC7OCC(O)C(O)C7O)C6O)C(C)(C)C5CCC43C)C2C1 (stereo unspecified)
inactive: Potency [1] | Potency [2] | activity change, negative = inhibition [3] 3.5% [at 11.6 µM]

O=C(/C=C/c1ccccc1)OC[C@H]1O[C@@H](OC(=O)c2cc(O)c(O)c(O)c2)[C@H](O)[C@@H](O)[C@@H]1O
inactive: Potency [1] | Potency [2] | Potency [3]

C=C[C@H]1[C@H](O[C@@H]2O[C@H](CO)[C@@H](O)[C@H](O)[C@H]2O)OC=C2C(=O)N3Cc4c([nH]c5ccccc5c4=O)[C@@H]3C[C@H]21
inactive: Potency [1] | Potency [2] | Potency [3]

CC(=O)OC[C@@]12C(=O)C[C@@H](C)[C@]3(C[C@@H](c4ccoc4)OC3=O)[C@H]1CC[C@H](OC(C)=O)[C@]21CO1
inactive: Potency [1] | Potency [2] | Potency [3]

CC1(C)C2CCC1(C)C(OC(=O)C(O)(CC(=O)O)CC(=O)O)C2 (stereo unspecified)
inactive: Potency [1] | Potency [2] | Potency [3]

CC(C/C=C/C(C)(C)O)C1CCC(C)(O)C(O)C1 (stereo unspecified)
inactive: Potency [1] | Potency [2] | Potency [3]

C/C(=C\C1CCC(C)C2CCC3(C)OC123)C(=O)O (stereo unspecified)
inactive: Potency [1] | Potency [2] | Potency [3]

C[C@@H]1C[C@@H](O)[C@@]2(CO)C(CO)=CCC[C@@H]2[C@@]12C[C@@H](c1ccoc1)OC2=O
inactive: Potency [1] | Potency [2] | Potency [3]

CC(/C=C/C=C(\C)C(=O)O[C@@H]1O[C@H](CO[C@@H]2O[C@H](CO)[C@@H](O)[C@H](O)[C@H]2O)[C@@H](O)[C@H](O)[C@H]1O)=C\C=C\C=C(C)\C=C\C=C(/C)C(=O)O[C@@H]1C[C@](O)(C(=O)O)C[C@@H](O)[C@H]1OC(=O)/C=C/c1ccc(O)c(O)c1
inactive: Potency [1] | Potency [2] | activity change, negative = inhibition [3] -0.112% [at 11.6 µM]

C=C[C@H]1[C@H](O[C@@H]2O[C@H](CO)[C@@H](O)[C@H](O)[C@H]2O)OC=C(C(=O)OC)[C@H]1CC=O
inactive: Potency [1] | Potency [2] | Potency [3]

CCC(C)/C=C(C)/C=C/C1=CC2=C(Cl)C(=O)C(C)(O)C(=O)C2(O)C(OC)O1 (stereo unspecified)
inactive: Potency [1] | Potency [2] | Potency [3]

Cc1c(O)cc2c(c1O)COC1(O)CCCOC21 (stereo unspecified)
inactive: Potency [1] | Potency [2] | Potency [3]

C=C(CO)C(=O)O[C@H]1C[C@@]23O[C@@H]2CC/C(=C/[C@H]2OC(=O)C(=C)[C@H]12)CO[C@H]3O
inactive: Potency [1] | Potency [2] | Potency [3]

NC1Nc2ccccc2C1(N)CC1NC(=O)C(Cc2ccccc2)NC(=O)C(Cc2ccccc2)NC1=O (stereo unspecified)
inactive: Potency [1] | Potency [2] | Potency [3]

Cc1ccc(Nc2nnc(-c3ccc([N+](=O)[O-])cc3)o2)cc1Cl
inactive: Potency [1] | Potency [2] | Potency [3]

CC1=C2C(=O)C=C(CO[C@@H]3O[C@H](CO)[C@@H](O)[C@H](O)[C@H]3O)[C@@H]2[C@H]2OC(=O)[C@H](C)[C@@H]2CC1
inactive: Potency [1] | Potency [2] | Potency [3]

O=C(Nc1cc(-c2ccccc2)nn1-c1ccccc1)c1ccc([N+](=O)[O-])cc1
inactive: Potency [1] | Potency [2] | Potency [3]

O=C(O)c1cccc(C(=O)CCC2OC(n3cnc4c(=O)[nH]cnc43)C(O)C2O)c1 (stereo unspecified)
inactive: Potency [1] | Potency [2] | Potency [3]

C/C=C/C=C/C=C/C(=O)N(C)C(C(=O)NC(C)C(=O)N1CCCC1C(N)=O)C(C)C (stereo unspecified)
inactive: Potency [1] | Potency [2] | Potency [3]

C[C@H]1[C@@H](O)[C@H](O)C2[C@]3(C)C([C@@H](O)[C@H]4OC(=O)[C@@H]1[C@@]24C)[C@](C)(O)C=C[C@H]3O[C@@H]1O[C@H](CO)[C@@H](O)[C@H](O)[C@H]1O (stereo partly specified)
inactive: Potency [1] | Potency [2] | Potency [3]

C=C[C@H]1[C@H](O[C@@H]2O[C@H](CO)[C@@H](O)[C@H](OC(=O)/C=C/c3ccc(O)c(OC)c3)[C@H]2O)OC=C2C(=O)OCC[C@]21O
inactive: Potency [1] | Potency [2] | Potency [3]

O=C(O)C[C@H]1CCC(=O)[C@@H]1C/C=C\CCO
inactive: Potency [1] | Potency [2] | Potency [3]

CC(=O)/C=C/C1(O)C(C)=CC(=O)CC1(C)C (stereo unspecified)
inactive: Potency [1] | Potency [2] | Potency [3]

C=C1C[C@@]2(O)O[C@@]3(C[C@H]2C(C)C)[C@@H](C)CC[C@@H]13
inactive: Potency [1] | Potency [2] | Potency [3]

CC(O)/C=C/C1(O)C(C)C(O)C(O[C@@H]2O[C@H](CO)[C@@H](O)[C@H](O)[C@H]2O)CC1(C)C (stereo partly specified)
inactive: Potency [1] | Potency [2] | Potency [3]

OC[C@@]1(O)CO[C@H](OC[C@H]2O[C@@H](OC(CCCCc3ccc(O)cc3)CCc3ccc(O)cc3)[C@H](O[C@H]3OC[C@](O)(CO)[C@H]3O)[C@@H](O)[C@@H]2O)[C@@H]1O (stereo partly specified)
inactive: Potency [1] | Potency [2] | Potency [3]

O=C(O)c1cc(C(F)(F)F)ccc1N1CC[C@H](OCc2ccccn2)C1
inactive: Potency [1] | Potency [2] | Potency [3]

C=C(C(=O)O)C1CC(OC(=O)CC(C)CC)C2(C)CCCC(=C)C2C1 (stereo unspecified)
inactive: Potency [1] | Potency [2] | Potency [3]

CC(=O)c1ccc(O[C@@H]2O[C@H](CO[C@@H]3OC[C@@H](O)[C@H](O)[C@H]3O)[C@@H](O)[C@H](O)[C@H]2O)cc1
inactive: Potency [1] | Potency [2] | Potency [3]

O=C(O)c1cc(O[C@@H]2O[C@H](CO)[C@@H](O)[C@H](O)[C@H]2O)ccc1O
inactive: Potency [1] | Potency [2] | Potency [3]

COC(=O)C1=COC(O[C@@H]2O[C@H](CO)[C@@H](O)[C@H](O)[C@H]2O)C2C(C)C(=O)CC12 (stereo partly specified)
inactive: Potency [1] | Potency [2] | Potency [3]

CC1CCC2(C(=O)O)CCC3(C)C(=CCC4C5(C)CCC(O)C(C)(C(=O)O)C5CCC43C)C2C1(C)O (stereo unspecified)
inactive: Potency [1] | Potency [2] | Potency [3]

C=C[C@H]1[C@H](O[C@@H]2O[C@H](CO)[C@@H](O)[C@H](O)[C@H]2O)OC=C(C(=O)OC)[C@H]1CCO
inactive: Potency [1] | Potency [2] | Potency [3]

CC(C)CC(=O)NCCn1cc(C(=O)O)c(=O)cc1C(O)c1ccccc1 (stereo unspecified)
inactive: Potency [1] | Potency [2] | Potency [3]

CC1=C(CO)C2(C)CCCC(C)(C)C2C(O)C1O (stereo unspecified)
inactive: Potency [1] | Potency [2] | Potency [3]

C/C(=C\C(=O)C[C@@]12C(=O)O[C@]3(C)CC[C@H]1C[C@H]23)C(N)=O
inactive: Potency [1] | Potency [2] | Potency [3]

C=C(C)[C@@H]1CC[C@]2(C(=O)O)CC[C@]3(C)C(CCC4[C@]5(C)C(CC[C@]43C)C(C)(C)[C@@H](O)[C@@H]5C(=O)O)C12 (stereo partly specified)
inactive: Potency [1] | Potency [2] | Potency [3]

C/C=C(\C)C1C(C)=CC2CCC(OS(=O)(=O)O)C(C)C2C1/C=C/C=C/C(=O)O (stereo unspecified)
inactive: Potency [1] | Potency [2] | Potency [3]

COc1cc(C(=O)OC[C@@]2(O)CO[C@@H](O[C@H]3[C@H](Oc4ccc(O)cc4)O[C@H](CO)[C@@H](O)[C@@H]3O)[C@@H]2O)cc(OC)c1O
inactive: Potency [1] | Potency [2] | Potency [3]

CC/C=C/C(O)C(O)C1=C(C)C(=O)C2(O1)C(=O)NC(OC)(C(=O)c1ccccc1)C2O (stereo unspecified)
inactive: Potency [1] | Potency [2] | Potency [3]

C/C=C/C=C/C(O)=C1/C(=O)[C@]2(C)C3/C(=C(O)/C=C/C=C/C)C(=O)C4(C)C1[C@]1(C)O[C@@]4(O)[C@@]3(C)O[C@@]12O
inactive: Potency [1] | Potency [2] | Potency [3]

CC(=O)NCC1CN(c2ccc(-c3ccc(CNCc4cn[nH]n4)cc3)c(F)c2)C(=O)O1 (stereo unspecified)
inactive: Potency [1] | Potency [2] | Potency [3]

C[C@]1(OC(=O)/C=C\c2ccc(O)cc2)C[C@@H](O)[C@]2(O)C=CO[C@@H](O[C@@H]3O[C@H](CO)[C@@H](O)[C@H](O)[C@H]3O)C12 (stereo partly specified)
inactive: Potency [1] | Potency [2] | Potency [3]

COc1cccc(OC)c1-c1nc(C(=O)N[C@@H](CC(C)C)C(=O)O)cn1-c1ccnc2cc(Cl)ccc12
inactive: Potency [1] | Potency [2] | Potency [3]

COc1c(C)c(OCC(O)C(C)(C)O)cc2c1CNC2=O (stereo unspecified)
inactive: Potency [1] | Potency [2] | Potency [3]

OCC1OC(Oc2cc(O)cc(/C=C/c3ccc(OC4OC(CO)C(O)C(O)C4O)cc3O)c2)C(O)C(O)C1O (stereo unspecified)
inactive: Potency [1] | Potency [2] | Potency [3]

C=CCc1ccc(O[C@@H]2O[C@H](CO)[C@@H](O)[C@H](O)[C@H]2O)c(O[C@@H]2O[C@H](CO)[C@@H](O)[C@H](O)[C@H]2O)c1
inactive: Potency [1] | Potency [2] | Potency [3]

CC1(C)COC(=O)[C@@H]1O[C@@H]1O[C@H](CO)[C@@H](O)[C@H](O)[C@H]1O
inactive: Potency [1] | Potency [2] | Potency [3]

COC1OC(O)C2(CCC3(O2)C(C)CC2OC(=O)C4(C)CCCC3(C)C24)C1O (stereo unspecified)
inactive: Potency [1] | Potency [2] | Potency [3]

CS(=O)(=O)c1ccccc1N1CCN(c2nc3c(c(=O)[nH]2)CSCC3)CC1
inactive: Potency [1] | Potency [2] | Potency [3]

COc1cc(/C=C/C(=O)O[C@H]2[C@@H]3C=CO[C@@H](O[C@@H]4O[C@H](CO)[C@@H](O)[C@H](O)[C@H]4O)[C@@H]3[C@@]3(CO)O[C@@H]23)ccc1O
inactive: Potency [1] | Potency [2] | Potency [3]
